Test results from PubChem BioAssay (NCATS).
Records with an inconclusive call do not appear. Active and inactive are the calls of the source. Calls follow the shape of the dose curve; as a rule, active = well fitted curve in the direction sought with a large enough effect; inconclusive = small, poorly fitted or top-dose-only effect, or another doubt; inactive = no such curve, though single readings can be large; an effect the other way counts as inactive or inconclusive.

Columns and labels:
[1] = P-glycoprotein substrates identified in KB-3-1 adenocarcinoma cell line, qHTS therapeutic library screen (AID 1346986); also: nearly all actives have a fitted effect of over 60% in size
Procedure, shortened: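 Dose-response cytotoxicity, KB-3-1 vs P-gp-high KB-8-5-11, no colchicine in assay medium. Read: CellTiter-Glo at 72 h.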

[2] = P-glycoprotein substrates identified in KB-8-5-11 adenocarcinoma cell line, qHTS therapeutic library screen (AID 1346987); also: nearly all actives have a fitted effect of over 65% in size
Procedure, shortened: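 In this qHTS, P-gp-rich KB-8-5-11 cells received library compounds across a concentration range. Viability was quantified by luminescence after 72 h at 37 degree C.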

[3] = test system: Zika virus NS2B-NS3 protease (unlinked complex); experiment: Primary screen GU Rhodamine qHTS for Zika virus inhibitors: Unlinked NS2B-NS3 protease assay (AID 1347159); also: nearly all actives have a fitted effect of over 60% in size
Procedure, shortened: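 Buffer 10 mM Tris-HCl pH 8.0, 0.01% Tween 20. Unlinked protease 25 nM; compound preincubation 15 min, RT, protected from light. Substrate Rhod110, 1.5 microM; ~15% conversion in 15 min.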

[4] = test system: Zika virus NS2B-NS3 protease (linked construct); experiment: Primary screen NINDS Rhodamine qHTS for Zika virus inhibitors (AID 1347160); also: nearly all actives have a fitted effect of over 55% in size
Procedure, shortened: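 Aprotinin served as in-plate control. Conditions: 25 nM linked NS2B-NS3, pH 8.0 Tris buffer, titrated compounds, 15 min preincubation and 15 min reaction with 1.5 microM Rhod110 substrate at room temperature.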

Measured: Potency

COC(=O)C(CC1(O)c2ccccc2N2C(=O)C(CC(C)C)NC21)n1cnc2ccccc2c1=O (configuration not stated)
inactive: all assays above

Nc1ncnc2c1ncn2[C@H]1O[C@@H](C(=O)N2CCN(CC(=O)Nc3cccc4c3CNC4=O)CC2)[C@H](O)[C@@H]1O
inactive: all assays above

C[C@]12CC/C(=N\OCC(=O)O)C=C1CC[C@@H]1[C@@H]2[C@@H](O)C[C@@]2(C)[C@H]1CC[C@]2(O)C(=O)CO
inactive: all assays above

O=C(O)CCc1c(C(=O)O)[nH]c2cc(Cl)cc(Cl)c12
inactive: all assays above

COc1cc(C(=O)OC[C@H]2O[C@@H](OC(C)(C)C(=O)O)[C@H](O)[C@@H](O)[C@@H]2O)cc(OC)c1O
inactive: all assays above

CC(=O)OC[C@@]12C(=O)C[C@@H](C)[C@]3(C[C@@H](c4ccoc4)OC3=O)[C@H]1CC[C@H](OC(C)=O)[C@]21CO1
inactive: all assays above

COc1cc(/C=C/CO[C@@H]2O[C@H](CO)[C@@H](O)[C@H](O)[C@H]2O)cc(OC)c1O[C@@H]1O[C@H](CO)[C@@H](O)[C@H](O)[C@H]1O
inactive: all assays above

C[C@@]12CC3(S(=O)(=O)O)OC(O1)[C@]1(COC(=O)c4ccccc4)[C@H]3C[C@]21O[C@@H]1O[C@H](CO)[C@@H](O)[C@H](O)[C@H]1O
inactive: all assays above
